What was measured:
Format in all cases: functional
[1] = biological target: Solute carrier family 2, facilitated glucose transporter member 1 (Homo sapiens) (UniProt P11166); assay: ST_JUDE_LEISH: Cytotoxicity at 2uM final concentration against transgenic Leishmania Mexicana promastigotes LmGLUT1 that are glucose transport deficient and complemented with the human glucose transporter GLUT1. Activity is measured by DNA content using SYBR green in vitro
[2] = biological target: Hexose transporter 1 (Plasmodium falciparum) (UniProt O97467); assay: ST_JUDE_LEISH: Cytotoxicity at 2uM final concentration against transgenic Leishmania Mexicana promastigotes LmPfHT that are glucose transport deficient and complemented with the Plasmodium falciparum hexose transporter. Activity is measured by DNA content using SYBR green in vitro
[3] = biological target: Glucose transporter (Leishmania mexicana) (UniProt O61059); assay: ST_JUDE_LEISH: Cytotoxicity at 2uM final concentration against transgenic Leishmania Mexicana promastigotes LmGT2 that are glucose transport deficient and complemented with the L. Mexicana glucose transporter 2. Activity is measured by DNA content using SYBR green in vitro

Chain of Solute carrier family 2, facilitated glucose transporter member 1 (Homo sapiens) (P11166 whole entry): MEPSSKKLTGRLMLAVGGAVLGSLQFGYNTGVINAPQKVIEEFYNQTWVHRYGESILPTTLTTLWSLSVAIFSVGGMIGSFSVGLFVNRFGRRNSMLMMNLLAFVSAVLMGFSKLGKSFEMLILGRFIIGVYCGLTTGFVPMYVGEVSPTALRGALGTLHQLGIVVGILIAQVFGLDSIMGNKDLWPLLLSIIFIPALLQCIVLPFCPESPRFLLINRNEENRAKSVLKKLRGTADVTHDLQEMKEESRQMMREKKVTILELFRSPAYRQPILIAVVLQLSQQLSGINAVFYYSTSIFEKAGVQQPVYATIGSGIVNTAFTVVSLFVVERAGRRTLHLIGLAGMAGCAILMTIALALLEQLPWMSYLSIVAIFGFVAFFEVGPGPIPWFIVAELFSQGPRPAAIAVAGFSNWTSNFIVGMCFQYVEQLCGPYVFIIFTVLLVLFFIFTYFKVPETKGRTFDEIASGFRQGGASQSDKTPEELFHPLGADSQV

## CNc1c2c(nc3ccc(NC(=O)CCCCCCc4ccccc4)cc13)CCCC2
[1]
  inhibition: 5.72%
[2]
  inhibition: 8.7%
[3]
  inhibition: 4.32%

## COc1cc(NC(=O)/C=C/c2cc(F)cc(F)c2F)cc(OCCN2CCN(CCN3CCOCC3)CC2)c1
[1]
  inhibition: 3.46%
[2]
  inhibition: 1.58%
[3]
  inhibition: 2.54%

## Cc1ccc(/C=C/C(=O)NCCCCCN2CCN(C(=O)Nc3ccc(Cl)c(C(F)(F)F)c3)CC2)cc1
[1]
  inhibition: 4.47%
[2]
  inhibition: -0.2%
[3]
  inhibition: 0.88%

## O=C(c1ccccc1)N1CCC[C@](CCCN2CCN(c3ccccc3O)CC2)(c2ccc(Cl)c(Cl)c2)C1
[1]
  inhibition: 5.1%
[2]
  inhibition: 4.13%
[3]
  inhibition: 5.99%

## CC[C@H]1CN(Cc2ccco2)CC[C@H]1CCCc1ccnc2ccc(O)cc12
[1]
  inhibition: 4.7%
[2]
  inhibition: 4.86%
[3]
  inhibition: 4.42%

## O=S(=O)(c1ccc(NC(S)=NN=Cc2ccccn2)cc1)N1CCCCC1
[1]
  inhibition: 3.4%
[2]
  inhibition: 6.75%
[3]
  inhibition: 5.11%

## O=[N+]([O-])c1cccc(CNCC2CCN(CCc3ccccc3)CC2)c1
[1]
  inhibition: 2.35%
[2]
  inhibition: 1.86%
[3]
  inhibition: 2.16%

## CCN1CCCC(Nc2ccnc3cc4ccccc4cc23)C1 (stereo not given)
[1]
  inhibition: 4.12%
[2]
  inhibition: 4.34%
[3]
  inhibition: 4.81%

## CCc1ccc(S(=O)(=O)Nc2ccc(CCN(C)C3CCN(C)CC3)cc2)cc1
[1]
  inhibition: 3.75%
[2]
  inhibition: 3.41%
[3]
  inhibition: 2.27%

## CN(Cc1ccncc1)C(Cc1ccccc1)C1CCN(Cc2ccc(O)c(Cl)c2)CC1 (stereo not given)
[1]
  inhibition: 1.88%
[2]
  inhibition: 2.51%
[3]
  inhibition: -0.31%

## c1ccn2c(-c3ncnc(NCc4ccc5c(c4)CCO5)n3)cnc2c1
[1]
  inhibition: 1%
[2]
  inhibition: 1.45%
[3]
  inhibition: 0.24%

## Cc1cc(N(C)C)nc(Nc2ccc(NC(=O)Nc3ccccc3)cc2)n1
[1]
  inhibition: 2.43%
[2]
  inhibition: 3.74%
[3]
  inhibition: 4.26%

## CCCC(C)NC(=O)c1cnn(-c2ccc(C(C)(C)C)cc2)c1OCc1ccc(Br)cc1 (stereo not given)
[1]
  inhibition: 4.76%
[2]
  inhibition: 6.02%
[3]
  inhibition: 5.11%

## Cc1nn(-c2ccccc2)nc1C(=O)NC1CCN(CCNC(=O)c2ccc(Cl)c(Cl)c2)CC1
[1]
  inhibition: 0.92%
[2]
  inhibition: 2.53%
[3]
  inhibition: 1.85%

## CCN(CCCN1CCCCC1)c1cc(C)nc(Nc2cccc(C(F)(F)F)c2C)n1
[1]
  inhibition: -0.36%
[2]
  inhibition: 1.74%
[3]
  inhibition: 0.96%

## O=C(NC1CCC(N2CCC(O)(c3ccc(F)cc3)CC2)CC1)c1cc2ccccc2[nH]1 (stereo not given)
[1]
  inhibition: 1.2%
[2]
  inhibition: 2.62%
[3]
  inhibition: -0.31%

## O=C(NC1CCN(Cc2ccsc2)CC1)c1ccc(-c2cccc(C(F)(F)F)c2)s1
[1]
  inhibition: 8.18%
[2]
  inhibition: 9.07%
[3]
  inhibition: 0.59%

## CC1CCC2(CC1)N=C(N)N=C(N)N2OCc1cc2ccccc2c2ccccc12 (stereo not given)
[1]
  inhibition: 3.83%
[2]
  inhibition: 2.5%
[3]
  inhibition: 2.97%

## N#Cc1ccc2c(c1)CCN(CCC1CCC(NC(=O)c3ccc(-c4ccccc4)s3)CC1)CC2 (stereo not given)
[1]
  inhibition: 4.75%
[2]
  inhibition: 3.75%
[3]
  inhibition: 2.43%

## CN(C)CCC(O)(c1ccc(Br)cc1)c1cccnc1 (stereo not given)
[1]
  inhibition: 3.13%
[2]
  inhibition: 2.98%
[3]
  inhibition: 0.51%

## Nc1cccc(CNCc2ccc(-c3cccc(-c4nc5cc(C(F)(F)F)ccc5[nH]4)c3)cc2)c1
[1]
  inhibition: 0.23%
[2]
  inhibition: 1.1%
[3]
  inhibition: 1.02%

## CCN1CCN(c2cc(C)c3cc(NC(=O)c4ccc(OC)c(OC)c4)ccc3n2)CC1
[1]
  inhibition: 0.58%
[2]
  inhibition: 0.53%
[3]
  inhibition: 0.24%

## CC1(C)N=C(N)N=C(Nc2ccc(F)c(F)c2)N1
[1]
  inhibition: 0.74%
[2]
  inhibition: 0.06%
[3]
  inhibition: -0.02%

## Cc1cccc2nc(-c3cccc(-c4ccc(CNCc5ccccc5)cc4)c3)[nH]c12
[1]
  inhibition: 5.37%
[2]
  inhibition: 3.63%
[3]
  inhibition: 1.78%

## CC(C)Oc1ccc(CCCON2C(=N)N=C(N)NC2(C)C)cc1
[1]
  inhibition: 20.8%
[2]
  inhibition: 28.2%
[3]
  inhibition: 19%

## C(=N\Nc1nccc2sc(-c3ccccc3)cc12)/c1cccnc1
[1]
  inhibition: 4.32%
[2]
  inhibition: 3.5%
[3]
  inhibition: 3.16%

## CCN1CCN(CCCNc2c3ccc(Cl)cc3nc3ccc(O)cc23)CC1
[1]
  inhibition: 0.03%
[2]
  inhibition: 0.02%
[3]
  inhibition: 0.06%

## CCN(CCCN1CCCCC1)c1nccc(Nc2ccc(Cl)cc2)n1
[1]
  inhibition: 2.03%
[2]
  inhibition: 0.37%
[3]
  inhibition: 1.18%

## CC(C)(C)c1ccc(-c2nc3c(ccc4nc(N)nc(N)c43)[nH]2)cc1
[1]
  inhibition: -1%
[2]
  inhibition: -1.54%
[3]
  inhibition: -2.76%

## COc1cccc(CNC(=O)c2cnc(N3CCN(c4ccncc4)CC3)c(Cl)c2)c1
[1]
  inhibition: 18%
[2]
  inhibition: 23.8%
[3]
  inhibition: 10.9%

## CCNC(=O)Nc1cccc(-c2cccc(-c3nc4cc(C(F)(F)F)ccc4[nH]3)c2)c1
[1]
  inhibition: 10%
[2]
  inhibition: 7.8%
[3]
  inhibition: 7.55%

## O=C1CSc2ccc(CNC3CCN(CCc4c(Cl)cnc5ccc(F)cc45)CC3)nc2N1
[1]
  inhibition: 0.93%
[2]
  inhibition: 1.12%
[3]
  inhibition: 2.97%

## CC(C)C[C@H](Nc1ccnc(NCC2CCCCC2)n1)C(=O)Nc1ccccc1
[1]
  inhibition: 3.81%
[2]
  inhibition: 3.97%
[3]
  inhibition: 3.2%

## Cc1cccc(-c2nn(-c3ccccc3)cc2C(=O)Nc2nnc(C)o2)c1
[1]
  inhibition: -1.38%
[2]
  inhibition: -1.47%
[3]
  inhibition: 2.67%

## COc1ccc(OCCCN2CCN(CC(c3ccc(F)cc3)N3CCN(C(C)C)CC3)CC2)c2ccccc12 (stereo not given)
[1]
  inhibition: 5.57%
[2]
  inhibition: 5.69%
[3]
  inhibition: 5.07%

## Cc1cccc2nc(-c3ccc(-c4ccc(NC(=O)Nc5ccc(Cl)cc5)cc4)s3)[nH]c12
[1]
  inhibition: 1.01%
[2]
  inhibition: 1.2%
[3]
  inhibition: 0.32%

## CN(Cc1ccccc1)C1CCN(c2cc(NC(=O)c3cccc(F)c3)ccn2)CC1
[1]
  inhibition: 6.87%
[2]
  inhibition: 8.73%
[3]
  inhibition: 6.54%

## CCCCNC(=O)[C@@H](NC(=O)c1ccc(O)c(-c2ccc(Cl)c(Cl)c2)c1)C(C)C
[1]
  inhibition: 4.49%
[2]
  inhibition: 4.37%
[3]
  inhibition: 3.47%

## CC(C)N1CCC(Oc2ccc(CN3CCN(C(c4ccccc4)c4ccc(Cl)cc4)CC3)cc2)CC1 (stereo not given)
[1]
  inhibition: 6.88%
[2]
  inhibition: 3.12%
[3]
  inhibition: 2.61%

## COc1cccc2cc(C(=O)N[C@@H](CC(C)C)C(=O)N[C@H](/C=N/NC(=O)Cc3cccnc3)CCc3ccccc3)oc12
[1]
  inhibition: 3.03%
[2]
  inhibition: 5.36%
[3]
  inhibition: 1.75%

## COC(=O)c1cccc(NC(=O)NC2CCN(c3ccnc(NCc4ccc(F)cc4)n3)CC2)c1
[1]
  inhibition: -2.83%
[2]
  inhibition: -2.8%
[3]
  inhibition: -0.54%

## COc1ccc2ncc(F)c(CCN3CC(O)C(CNCc4ccc5c(c4)OCCO5)C3)c2n1 (stereo not given)
[1]
  inhibition: 6.54%
[2]
  inhibition: 4.38%
[3]
  inhibition: -0.93%

## O=C(N[C@@H](CC1CCCCC1)C(=O)NCCN1CCOCC1)c1ccc(O)c(-c2ccc(Cl)c(Cl)c2)c1
[1]
  inhibition: -0.52%
[2]
  inhibition: 1.41%
[3]
  inhibition: 0.27%

## C[C@H](NC(=O)c1c(OC2CN(C(c3ccccc3)c3ccccc3)C2)c(-c2ccccc2)nc2ccccc12)C1CCCCC1
[1]
  inhibition: 2.01%
[2]
  inhibition: 0.08%
[3]
  inhibition: 0.33%

## CCn1c(-c2nonc2N)nc2c(-c3cccc(NC(=O)Nc4ccc(C(F)(F)F)cc4)c3)ncc(OCCCN)c21
[1]
  inhibition: 2.98%
[2]
  inhibition: 2.48%
[3]
  inhibition: 3.54%

## Fc1cccc(Cn2ncc3cc(Nc4ncnc5sc(C#Cc6ncc[nH]6)cc45)ccc32)c1
[1]
  inhibition: -0.74%
[2]
  inhibition: 1.74%
[3]
  inhibition: -0.29%

## COc1ccc(C(=O)CCC(=O)N(Cc2ccc(-c3ccc(CNCc4cccnc4)cn3)cc2)C2CCN(Cc3ccccc3)CC2)cc1F
[1]
  inhibition: 3.47%
[2]
  inhibition: 1.26%
[3]
  inhibition: 3.53%

## CN(C)CC(=O)Nc1ccc(-c2ccc3ccnc(N)c3c2)cc1
[1]
  inhibition: 13.7%
[2]
  inhibition: 24.3%
[3]
  inhibition: 5.49%

## [O-][s+]1nc(NCCCN(Cc2cccs2)c2ccccn2)c(NCc2ccccc2)n1 (stereo not given)
[1]
  inhibition: -1.34%
[2]
  inhibition: 0.68%
[3]
  inhibition: -1.82%

## c1ccc(-n2ncc(CNCc3ccc(-c4cccc(-c5nc6ccccc6[nH]5)c4)cc3)n2)cc1
[1]
  inhibition: 1.76%
[2]
  inhibition: 1.26%
[3]
  inhibition: -2.38%
